# Bioassay records from PubChem BioAssay.
# In the library only some 3% were active in any assay of this set; here they are far more common.
# PAFAH2 inh: inhibitors of human PAFAH2; recombinant PAFAH2, FP-rhodamine activity probe, fluorescence polarization; actives 0.99% (n = 340,000); Q99487; inhibition, % at 3.39 µM; AID 492956;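 active = inhibition above the mean over all tested compounds plus 3 SD, cut at about 30% in these data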;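 also: inhibitors block probe labeling of enzyme so polarization drops; 0% = enzyme with DMSO and 100% = wells lacking PAFAH2 protein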
# DAGLB inhibitor: blocks human DAGLB lipase activity | AID 504411 | inhibition, % at 5.17 µM | actives 0.059% (n = 340,000) | HEK293T DAGLB membrane lysate, EnzChek fluorogenic substrate; in the data active = inhibition above about 34%;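 also: 0% = enzyme with vehicle and 100% = wells lacking enzyme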
# ATG4B inh: inhibitors of human ATG4B cysteine protease | actives 0.51% (n = 340,000) | ATG4B cleavage of LC3-PLA2, NBD-HPC fluorescence, 1 h | inhibition, % at 8.33 µM; in the data active = inhibition above about 40%
# PAFAH1B2 inh: blocks human PAF acetylhydrolase 1b catalytic subunit 2; recombinant PAFAH1B2, FP-rhodamine activity probe, fluorescence polarization; inhibition, % at 3.39 µM; actives 1.2% (n = 340,000); P68402;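 active = inhibition above the mean of all tested compounds plus 3 SD, cut at about 24% in these data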;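 also: 0% = enzyme with DMSO and 100% = wells lacking PAFAH1B2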
# Target sequence (P68402 whole entry, looked up): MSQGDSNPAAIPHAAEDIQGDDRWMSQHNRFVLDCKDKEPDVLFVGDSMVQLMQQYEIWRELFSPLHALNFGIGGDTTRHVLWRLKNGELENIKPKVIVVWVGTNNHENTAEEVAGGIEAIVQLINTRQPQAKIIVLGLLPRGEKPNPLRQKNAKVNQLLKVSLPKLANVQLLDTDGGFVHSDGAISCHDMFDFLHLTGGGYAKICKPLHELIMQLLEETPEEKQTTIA
# pPAFAH inh: inhibitors of human plasma PAF acetylhydrolase (pPAFAH) | AID 463082 | recombinant pPAFAH, FP-rhodamine probe fluorescence polarization | actives 1.5% (n = 330,000) | Q13093 | inhibition, % at 3.39 µM;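 active = inhibition above the mean inhibition across the screen plus 3 SD, cut at about 25% in these data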;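 also: inhibitors block binding of the rhodamine activity-based probe so polarization drops; 0% = enzyme with DMSO and 100% = wells lacking pPAFAH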
# PAFAH1B3 FP inh: PAFAH1B3 (human) inhibition; actives 0.28% (n = 340,000); inhibition, % at 3.39 µM; Q15102; recombinant PAFAH1B3, FP-rhodamine probe, fluorescence polarization;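 active = inhibition above the screen-wide average of all tested compounds plus 3 SD, cut at about 25% in these data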;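 also: 0% = enzyme with DMSO only and 100% = wells lacking PAFAH1B3 protein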
# Target sequence (Q15102 whole entry, looked up): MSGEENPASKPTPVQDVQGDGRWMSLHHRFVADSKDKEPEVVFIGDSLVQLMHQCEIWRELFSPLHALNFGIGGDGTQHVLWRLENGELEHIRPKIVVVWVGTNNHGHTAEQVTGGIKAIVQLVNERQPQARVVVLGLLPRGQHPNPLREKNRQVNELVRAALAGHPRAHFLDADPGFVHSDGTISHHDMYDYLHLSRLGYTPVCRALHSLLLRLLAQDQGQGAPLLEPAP
# An asterisk follows results filed as active; x = not tested or not shown; ! = repeats disagree.
SMILES,PAFAH2 inh,DAGLB inhibitor,ATG4B inh,PAFAH1B2 inh,pPAFAH inh,PAFAH1B3 FP inh
O=C(CCn1nnc2ccccc21)NNC(=O)C1CCCCC1,-1,0,-5,1,25*,4
Nc1ncnc2c1nc(Sc1ccc(Cl)cc1)n2[C@@H]1O[C@@H]2COP(=O)(O)O[C@H]2[C@H]1O,-4,0,0,26*,2,4
O=C(COC(=O)c1ccccc1C(=O)N1CCN(c2ccc(F)cc2)CC1)NCc1ccccc1,20,-2,-19,4,8,12
Cc1cc(NC(=O)CCC(=O)N(c2ccccc2)C2(C(=O)NC3CCCCC3)CCCC2)no1,1,-1,-10,26*,5,7
O=C(COC(=O)c1cc(Cl)ccc1Cl)NC1CCCC1,13,-3,2,3,4,-1
COc1ccc2[nH]c(C)c(-c3csc(N)n3)c2c1,-5,3,-4,7,7,10
COc1ccc(C(=O)O)cc1S(=O)(=O)Nc1ccc(Oc2ccccc2)cc1,0,3,5,8,27*,6
Cc1ccc(S(=O)(=O)N2CC(O)C[C@H]2C(=O)OCC(=O)Nc2ccc(N3CCCCC3)cc2)cc1C (stereo partly drawn),9,4,-8,1,25*,3
c1ccc(CNC2=NCCCCC2)cc1,3,4,-2,-4,-4,-7
N#C/C(=C\c1ccc(OCc2ccc(Br)cc2)cc1)C(=O)Nc1cccc(C(=O)O)c1,-31,1,-1,24*,2,-7
CN1OC[C@@H]2CN(C(=O)CCc3ccccc3)[C@H](c3cccc(-c4ccc(C#N)cc4)c3)C[C@@H]21,-2,-5,1,8,x,9
NS(=O)(=O)c1ccc(NC2=CC(=O)C(=O)c3ccccc32)cc1,13,4,6,2,18,19
CC(C)c1ccc(/C=C2\Oc3c(ccc(O)c3CN3CCN(C)CC3)C2=O)cc1,76*,-4,4,25*,14,8
O=S(=O)(Nc1ccc(Cc2ccncc2)cc1)c1ccc(Br)s1,3,-3,-6,10,26*,10
O=[N+]([O-])c1ccccc1-c1ccc(/C=N/n2cnnc2)o1,3,1,2,0,10,-2
Cc1ccccc1C1=C/C(=C(\SS/C(C(=O)c2ccc(OCC(=O)O)c(Cl)c2Cl)=C2\C=C(c3ccccc3C)SS2)C(=O)c2ccc(OCC(=O)O)c(Cl)c2Cl)SS1,34*,7,28,26*,x,25
Cc1ccnc(NCc2ccc(Cl)cc2)c1,3,-2,-5,21,3,7
OC(c1ccc(Cl)cc1)c1nnc(-c2ccccc2)o1 (stereo not drawn),3,-1,-9,24*,-2,0
O=C(CCl)N(c1ccccc1)C1CCCCC1,0,2,0,33*,0,2
COc1cccc(/C=N/NC(=O)C(=O)Nc2ccccc2OC(F)(F)C(F)F)c1O,35*,13,9,5,12,27*
CCOc1ccc(NS(=O)(=O)c2ccc(C(=O)N(C)CC(=O)Nc3ccc(C)cc3)cc2)cc1,9,0,-11,0,33*,2
O=C(COC(=O)/C=C/c1ccccc1)NCc1ccc2c(c1)OCO2,14,-2,-5,0,6,-3
Nc1cccc(C2=Nc3cccc4cccc(c34)N2)c1,-13,7,7,25*,-3,33*
CCOc1ccc(S(=O)(=O)Nc2ccc(C(=O)NCCCN3CCOCC3)cc2)cc1,-1,4,-2,1,6,3
CC(=O)C1=C(S(=O)(=O)c2ccc(C)cc2)CS(=O)(=O)C1,-7,-1,6,8,x,5
SMILES,PAFAH2 inh,DAGLB inhibitor,ATG4B inh,PAFAH1B2 inh,pPAFAH inh,PAFAH1B3 FP inh
Cc1ccc(NS(=O)(=O)c2ccc3[nH]c(=O)[nH]c3c2)cc1,1,0,6,6,22,11
O=C(CCN1CCCO1)N1CCCC(Nc2cccc(F)c2)C1 (stereo not drawn),x,-3,x,x,x,x
O=C(N/N=C/c1c(O)ccc2ccccc12)c1ccc(Br)o1,14,1,3,12,29*,35*
CCOC(=O)C(=O)Cc1cccnn1,10,3,1,8,x,10
Cc1cccc(Cn2c(NC3CCCC3)nc3c2c(=O)[nH]c(=O)n3C)c1,x,2,x,x,x,x
CCNC(=S)Nc1cc(OCC)c(NC(=O)c2ccco2)cc1OCC,-16,0,2,5,5,12
CCC1Nc2ncnc(N3CCc4ccccc4C3)c2N(Cc2ccc(Cl)cc2)C1=O (stereo not drawn),2,2,6,26*,6,-7
Cc1ccc(S(=O)(=O)N2C[C@H]3C(=O)C[C@@H](c4ccccc4F)N(S(=O)(=O)c4ccc(C)cc4)[C@H]3C[C@H]2c2cccc3ccccc23)cc1,x,-7,x,x,x,x
Cc1c(C(=O)NC2CCC(C)CC2)oc2ccccc12 (stereo not drawn),2,-10,-1,-1,1,-1
Cc1ccccc1OCC(O)COc1ccccc1C,5,-7,9,5,x,7
CC(=O)c1ccc(NC(=O)COC(=O)c2ccc(F)cc2F)cc1,28,0,-4,3,19,-11
COc1ccc(NS(=O)(=O)c2cc(NS(=O)(=O)c3cc(C(=O)O)ccc3OC)ccc2C)cc1,3,4,4,0,x,6
O=S(=O)(c1ccc(Br)cc1)N1CCN=C1SCc1cccnc1,3,1,-5,25*,-5,4
C[C@H](CO)N1C[C@H](C)[C@@H](CN(C)S(=O)(=O)c2ccc(F)cc2)Oc2c(NC(=O)Cc3ccccc3)cccc2C1=O,-1,0,-4,9,3,5
Cc1ccc(O)c(NC(=S)NC(=O)/C=C/c2ccccc2)c1,3,0,5,-4,-2,2
O=S(=O)(Nc1ccccc1)c1ccc(NS(=O)(=O)c2c(F)cccc2F)cc1,1,2,-5,15,28*,6
O=C(COC(=O)CNC(=O)C1CCCCC1)Nc1ccc(F)c([N+](=O)[O-])c1,3,-2,7,4,3,1
O=C(COC(=O)COc1ccccc1)NC12CC3CC(CC(C3)C1)C2,2,-3,0,25*,13,-2
C=CCN(c1ccccc1)S(=O)(=O)c1cccc(C(=O)N2CC(C)CC(C)C2)c1 (stereo not drawn),-1,-2,4,8,3,-1
COc1cccc(OCC(=O)N(Cc2nc(-c3ccc(Cl)cc3)no2)C(C)C)c1,-7,-3,0,-2,26*,8
CCN(CC)CC(=O)NCC1(c2ccccc2)CCCC1,1,0,-5,26*,2,1
COC(=O)c1ccc(C(=O)OC)c(NC(=O)CSc2n[nH]c(N)n2)c1,-1,-1,-2,-1,3,0
CCOc1ccc(NC(=O)CN(C)C(=O)c2ccc3[nH]c4c(c3c2)CC(C)CC4)cc1OCC (stereo not drawn),-4,1,5,4,6,-4
